From PubChem BioAssay
An excerpt weighted towards active compounds, which were near 11% of everything screened.
Pf growth 96h – P. falciparum growth inhibition at 96 hour, primary screen for plastid delayed-death inhibitors; P. falciparum luciferase reporter growth, 96 h; Potency, µM (doses to about 28.7 µM), for the others: top-dose activity change, negative = inhibition, actives largely listed as inhibitors; 6.9% of 320,000 active; AID 504834; note: % is set by controls: 0 for no effect and ±100 for the full control effect
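P. falciparum expressing integrated firefly luciferase, in erythrocytes at 2% hematocrit, 0.05% parasitemia, incubated with compounds 96 h at 37 C, 5% CO2. Growth inhibition read as loss of luminescence; two-generation exposure targets delayed-death apicoplast inhibitors.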
AMA1 RON2 block – AMA1-RON2 (P. falciparum) interaction inhibition; AlphaScreen AMA1-biotinylated RON2 peptide binding; Potency, µM (doses to about 58.2 µM), for inactives: at the top dose activity change, negative = inhibition, actives largely listed as inhibitors; 0.2% of 360,000 active; AID 720542;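 note: 0% = vehicle wells and -100% = peptide control; nearly all actives have a fitted effect of over 45% in size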
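AMA1 (3D7) with his tag at 25 nM final met compounds first, then biotinylated RON2 peptide at 25 nM; detection used donor plus acceptor beads, 10 µg/mL apiece, read by AlphaScreen after 30 min at room temperature.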
Sm TGR inh – inhibitors of Schistosoma mansoni thioredoxin glutathione reductase. Q962Y6. purified TGR, DTNB reduction, TNB absorbance 405 nm. Potency, µM (titrated, usually from 114 µM), without a hit: top-dose activity change, negative = inhibition, most hits filed as inhibitors. 3% of 360,000 active. AID 485364; note: % is set by controls: 0 for no effect and ±100 for the full control effect; nearly all actives have a fitted effect of over 60% in size
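First, TGR (20 nM dispensed) and NADPH were mixed with compound. Second, a 15 min room-temperature incubation followed. Third, further NADPH and then DTNB were added to start the reaction. Finally, TNB absorbance was monitored kinetically.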
Pf growth 48h – inhibits P. falciparum growth in the first generation, 48 h; P. falciparum luciferase growth in erythrocytes, 48 h; Potency, µM (highest dose often 28.7 µM), for the others: top-dose activity change, negative = inhibition, usual class: inhibitors; 5.9% of 310,000 active; AID 504832; note: % is set by controls: 0 for no effect and ±100 for the full control effect
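Luciferase-expressing parasites in RBCs, 2% Hct / 0.1% parasitemia final; RPMI 1640 + 0.5% Albumax; 37 C, 5% CO2, one generation; luminescence read-out, lower signal = inhibition.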
NS1 inh – inhibitors of influenza NS1 protein function; Potency, µM (series often up to 46.1 µM), for the others: top-dose activity, positive = more growth; 0.4% of 270,000 active; calls by dose curve; note: actives are rising curves; nearly all actives have a fitted effect of over 50% in size
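In this qHTS, NS1 from influenza A is expressed in budding yeast, where it slows growth. Cells are switched from glucose to 2% galactose medium (pH 6.0, -URA), treated with compound, and growth recovery is read at OD600.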
Numbers without * were called inactive; u = inconclusive; x = no result shown; [ ] = remark or other dose. Unless noted, calls come from the whole dose curve; as a rule, active = well fitted curve in the direction sought with a large enough effect; inconclusive = small, poorly fitted or top-dose-only effect, or another doubt; inactive = no such curve, though single readings can be large; an effect the other way counts as inactive or inconclusive. Potency is the fitted concentration of half-maximal effect.

SMILES	Pf growth 96h	AMA1 RON2 block	Sm TGR inh	Pf growth 48h	NS1 inh
CC1CCN(c2c(NCC3CCC(C(=O)NCc4ccccc4Cl)CC3)c(=O)c2=O)CC1 (centres undefined)	u	-3%	3%	u	-18%
N#CCC(=O)Nc1ccc(C(=O)OCc2ccccc2Oc2ccccc2)cc1	u	-8%	-2%	10µM*	0%
CCOC(=O)c1c(C)[nH]c(C)c1C(=O)CSc1nnnn1-c1ccccc1	12µM*	-20%	u	x	-6%
O=C(Cn1nnnc1-c1ccccc1F)Nc1ccc(OC(F)(F)F)cc1	x	x	-4%	x	x
O=C(c1ccco1)N1CCN(c2ncnc3c2[nH]c2ccc(Br)cc23)CC1	u	25%	u	9.3µM*	10%
CCC1CCCCN1S(=O)(=O)c1ccc(C(=O)Nc2nnc(-c3cccs3)o2)cc1 (centres undefined)	42%	117%	7%	10µM*	-97%
C=CCN1CCc2c(cc(O)c(O)c2Cl)C(c2ccccc2)C1 (centres undefined)	u	24%	u	u	0%
CCOC(=O)N1CCN(C(=O)c2ccc(Cl)c(S(=O)(=O)N3CCCC3)c2)CC1	u	-21%	-36%	-17%	-7%
COC(=O)c1sc(NC(=O)CSc2nnc(Cn3nnc4ccccc43)n2C)nc1C	u	5%	u	21%	15%
O=C(COc1ccc(Cl)cc1Cl)NCc1ccco1	u	-9%	0%	55%	-21%
COc1ccc(N(C)S(=O)(=O)c2cccc(C(=O)Nc3nc(C)cs3)c2)cc1	u	-15%	-1%	13µM*	x
CC(C)NC(=O)C1(C)CCN1Cc1cccc(Cl)c1 (centres undefined)	x	-9%	x	x	x
C/C(=N\NC(=O)C(O)c1ccccc1)c1ccc(Cl)cc1 (centres undefined)	4.1µM*	-2%	21%	-19%	6%
N#Cc1cc(C#N)c(SCC(=O)N2CC(=O)Nc3ccccc32)nc1N	u	29%	-16%	u	x
Cc1ccc(C)c(Nc2ncccc2C(=O)NCc2cccs2)c1	9.3µM*	-5%[2.32 µM]	6%	13%	-30%
O=C1/C(=C/c2cccnc2)Oc2cc(OS(=O)(=O)c3ccccc3)ccc21	u	-19%	-2%	x	u
COC(=O)CCC[N+](C)(C)C	11µM*	x	x	u	x
COc1cc(OC)cc(C(=O)N[C@H](C(=O)Nc2ccccc2N2CCOCC2)C(C)C)c1	8.3µM*	-18%	-2%	x	-6%
CCOc1ccc(CNC(=O)C(C)n2nc(C)c3c(C)n(-c4ccccc4)nc3c2=O)cc1 (centres undefined)	-6%	-12%	-27%	u	16%
CC(C)Nc1cc(C(F)(F)F)nc(-c2ccccn2)n1	4.1µM*	14%	-25%	5.2µM*	18%
CCn1cnc2c1c(=O)n(CC(=O)Nc1cc(C)on1)c(=O)n2Cc1ccccc1	u	-4%	0%	u	-10%
CC1(C)CC(=O)C2=C(C1)N(CCN1CCOCC1)C1=C(C(=O)CC(C)(C)C1)C2c1ccc(Cl)cc1	u	-14%	-1%	5.2µM*	-14%
CC(Oc1ccc(Cl)cc1)C(=O)Nc1ccc(S(=O)(=O)N2CCOCC2)cc1 (centres undefined)	8%	-7%	3%	13µM*	-5%
C(=N\Nc1cc(N2CCCCC2)ncn1)/c1ccco1	-8%	23%	0%	41%	-18%
O=C(C1CCN(S(=O)(=O)c2cccc3nsnc23)CC1)N1CCN(c2ccccc2F)CC1	2.6µM*	-18%	-21%	-3%	1%
SMILES	Pf growth 96h	AMA1 RON2 block	Sm TGR inh	Pf growth 48h	NS1 inh
COc1ccc(CCNC(=O)c2cc3c(=O)[nH]c4ccc(C)cc4c3s2)cc1OC	x	x	-5%	x	x
COc1ccc(Cl)cc1NC(=O)CN(C)C1CCCCC1	u	6%	3%	u	-11%
Oc1c(Br)cc2oc3c(c2c1CNCc1ccccc1)CCCC3	0.29µM*	41%	u	x	0%
CCCCCCC[N+](CC)(CC)CCCCc1ccc(Cl)cc1	0.47µM*	-5%	-1%	0.47µM*	x
COc1ccc(-n2sc3ccc(F)cc3c2=O)cc1	144%	-5%	-7%	4.1µM*	x
CC(=O)c1ccc(S(=O)(=O)N2CCN(CC(=O)NC(=O)NC3CCCCC3)CC2)cc1	u	-8%	-17%	u	x
O=[N+]([O-])c1ccc(C=NN2CCCCCC2)cc1	x	25µM*	x	x	x
CC(C)OCCCN1C(=O)c2[nH]nc(-c3ccccc3O)c2C1c1cccc(Cl)c1 (centres undefined)	-20%	73%	-11%	4.1µM*	x
CCC(C)(C)NC(=O)CN(C(=O)CCC(=O)Nc1nccs1)c1cccc(C)c1C	1%	0%	2%	13µM*	18%
COc1cc(C2CC(=O)N(CC(=O)Nc3ccccc3F)c3ccccc3S2)cc(OC)c1OC (centres undefined)	x	x	3%	x	x
CC(C)N1CCC2(CC1)Oc1ccc(Br)cc1C1CC(c3cccnc3)=NN12 (centres undefined)	13µM*	6%	7%	u	-61%
C/C(=N\Nc1nc(N2CCCCC2)nc(N2CCOCC2)n1)c1ccccc1O	-2%	22%	0%	12µM*	4%
CC(Sc1nnc2c(n1)[nH]c1ccccc12)C(=O)NC1CCCCC1 (centres undefined)	-12%	6%	-8%	9.3µM*	0%
CCOCN(C(=O)Cn1c(CC(C)C)nc2ccccc21)c1c(C)cccc1CC	x	x	2%	x	x
Cc1c(NC(=O)COC(=O)c2ccc(S(=O)(=O)N3CCOCC3)cc2)c(=O)n(-c2ccccc2)n1C	146%	7%	-1%	19%	x
COC(=O)c1c(NC(NC(C)=O)C(Cl)(Cl)Cl)sc2c1CCCC2 (centres undefined)	10µM*	-9%	4%	u	15%
CC1CCN(CCCCOc2ccc([N+](=O)[O-])cc2)CC1	u	-1%	-2%	u	-10%
CCCN(CCC)C(=O)c1c[nH]c2ccc(S(=O)(=O)N(C)c3ccc(OCC)cc3)cc2c1=O	x	x	1%	x	x
CSC1=NCCN1C(=O)c1cccs1	13µM*	-3%	-22%	x	-15%
CCC(C)c1ccc(OCc2ccc(C(=O)O)o2)cc1 (centres undefined)	-9%	-12%	-17%	325%	-41%
Cc1nc(SCC(=O)c2ccc(F)cc2)c([N+](=O)[O-])[nH]1	1.9µM*	-4%	3%	5%	3%
CC(C)c1ccccc1NC(=O)COC(=O)c1c2c(nc3ccccc13)CCN(Cc1ccccc1)C2	13µM*	-8%	-2%	8.3µM*	-14%
